Assay [1] is described as follows: compound effects on lung adenocarcinoma cell viability – A549, calcein-AM fluorescence, 48 h, basal, profiling panel (AID 1162). Also: test concentration not given here. To be noted: higher = more signal.
A short description of assay [2]: compound effects on differentiated 3T3-L1 adipocyte viability – cell-based, 3T3-L1 adipocytes, calcein-AM fluorescence, 48 h, basal, profiling panel (AID 1163). Also: test concentration not given here. To be noted: 3T3-L1 adipocytes viability, higher = more signal.
The nature of assay [3]: compound effects on hepatocellular carcinoma cell viability – HepG2, calcein-AM fluorescence, 48 h, basal, profiling panel (AID 1164). Also: test concentration not given here. To be noted: higher = more signal.
A short description of assay [4]: compound effects on multiple myeloma cell viability – MM1S, calcein-AM fluorescence, 48 h, basal, profiling panel (AID 1165).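 Also: viability of MM1S multiple myeloma cells under basal unstimulated conditions; test concentration not given here.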 To be noted: higher = more signal.
The nature of assay [5]: calcein-AM signal in unstimulated myeloma cells – cell-based, calcein-AM fluorescence, 48 h, PK04 Diversity Set, profiling panel (AID 1166).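 Also: cells grown under basal conditions without added stimulus; test concentration not given here.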 To be noted: RPMI8226 myeloma viability, higher = more signal.
Assay [6] is described as follows: JC-1 mitochondrial signal, unstimulated HepG2 cells – cell-based, JC-1 fluorescence, 24 h, 100 nL compound, profiling panel (AID 1167). Also: test concentration not given here. To be noted: HepG2 mitochondrial potential, higher = more signal.
Assay [7] in a line: JC-1 mitochondrial signal, unstimulated adipocytes – cell-based, JC-1 fluorescence, 3T3-L1 adipocytes, 24 h, 100 nL compound, profiling panel (AID 1168). Also: test concentration not given here. To be noted: JC-1 mitochondrial fluorescence, higher = more signal, called active from +8 up or from −8 down.
A short description of assay [8]: JC-1 mitochondrial signal, unstimulated myeloma cells – cell-based, JC-1 fluorescence, RPMI8226, 24 h, 100 nL compound, profiling panel (AID 1169). Also: test concentration not given here. To be noted: JC-1 mitochondrial potential fluorescence, higher = more signal.
Assay [9] in a line: JC-1 mitochondrial signal, unstimulated MM1S myeloma – cell-based, JC-1 fluorescence, 24 h, 100 nL compound, profiling panel (AID 1170). Also: test concentration not given here. To be noted: MM1S mitochondrial potential, higher = more signal.
A short description of assay [10]: resazurin metabolic signal in A549 cells – cell-based, resazurin fluorescence, 24 h, PK04 Diversity Set, profiling panel (AID 1171). Also: test concentration not given here. To be noted: A549 viability, higher = more signal, called active from +8 up or from −8 down.
The nature of assay [11]: resazurin metabolic signal in HepG2 cells – cell-based, resazurin fluorescence, 24 h, PK04 Diversity Set, profiling panel (AID 1172). Also: test concentration not given here. To be noted: HepG2 viability, higher = more signal. A general note: The colour change of resazurin is a common sign of viable cells or microbes.
The nature of assay [12]: budding yeast growth changes without added modifier – OD600, strain BY4716, 24 h, basal condition, primary screen (AID 1173). To be noted: S. cerevisiae BY4716 growth, OD600, 24 h; higher = more signal, called active from +8 up or from −8 down.
A short description of assay [13]: viability profiling in MM1S myeloma cells – cell-based, resazurin fluorescence, basal, 24 h, PK04 Diversity Set, profiling panel (AID 1174). Also: test concentration not given here. To be noted: higher = more signal, called active from +8 up or from −8 down.
Assay [14] addresses Dihydroorotate dehydrogenase (quinone), mitochondrial (Plasmodium falciparum (isolate 3D7)) (UniProt Q08210). As to the kind of experiment: inhibition of P. falciparum DHODH – biochemical, C-terminal His tag, absorbance 600 nm, primary screen (AID 1175).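 Also: recombinant parasite enzyme with a five histidine tag at its C terminus; test concentration not given here.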 To be noted: PfDHODH enzyme, DCIP absorbance 600 nm; higher = more signal, called active from +8 up or from −8 down.
Assay [15] in a line: inhibition of PAO1 biofilm formation – strain PAO1, LB-PBS medium, absorbance 600 nm, primary screen (AID 1176). Also: test concentration not given here. To be noted: P. aeruginosa PAO1 growth/biofilm, A600, 12 h; higher = more signal.
Assay [16] can be described thus: growth modulation of vineyard yeast isolate – strain RM11-1a, OD600, basal, 24 h, primary screen (AID 1177).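 Also: cultures grown under basal conditions with no added stressor; test concentration not given here.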 To be noted: S. cerevisiae RM11-1a growth, OD600, 24 h; higher = more signal, called active from +8 up or from −8 down.
The nature of assay [17]: growth of efflux-deficient E. coli DRC39 – strain DRC39, OD650, 24 h, E. coli filamentation inducers, primary screen (AID 1178).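 Also: growth measured as culture turbidity by optical density at 650 nm; test concentration not given here.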 To be noted: E. coli DRC39 acrAB, higher = more signal, called active from +8 up or from −8 down.
A short description of assay [18]: growth of efflux-deficient E. coli DRC39 – strain DRC39, OD650, 48 h, E. coli filamentation inducers, primary screen (AID 1179).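 Also: screen aims at cell division blockers that make cells filament.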 To be noted: E. coli DRC39 delta-acrAB growth, higher = more signal, called active from +8 up or from −8 down.
The nature of assay [19]: viability profiling in RPMI8226 myeloma cells – cell-based, resazurin fluorescence, basal, 24 h, PK04 Diversity Set, profiling panel (AID 1180).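 Also: RPMI8826 multiple myeloma cell line at 5000 cells per well; test concentration not given here.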 To be noted: higher = more signal.
The target in assay [20] is E3 ubiquitin-protein ligase XIAP (Homo sapiens) (UniProt P98170). In words: small molecules binding XIAP protein – biophysical, small-molecule microarray, fluorescence 635 nm, primary screen (AID 1181).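 Also: score merges 667 nm emission and signal to noise over triplicate slides.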 To be noted: higher = more signal.

Drawing on PubChem BioAssay, this text covers z-score and composite z-score for 8 compounds.

Activity calls are given as the source filed them. Unless noted, no rule for the calls is given here.

E3 ubiquitin-protein ligase XIAP (Homo sapiens), sequence (P98170 whole entry, looked up): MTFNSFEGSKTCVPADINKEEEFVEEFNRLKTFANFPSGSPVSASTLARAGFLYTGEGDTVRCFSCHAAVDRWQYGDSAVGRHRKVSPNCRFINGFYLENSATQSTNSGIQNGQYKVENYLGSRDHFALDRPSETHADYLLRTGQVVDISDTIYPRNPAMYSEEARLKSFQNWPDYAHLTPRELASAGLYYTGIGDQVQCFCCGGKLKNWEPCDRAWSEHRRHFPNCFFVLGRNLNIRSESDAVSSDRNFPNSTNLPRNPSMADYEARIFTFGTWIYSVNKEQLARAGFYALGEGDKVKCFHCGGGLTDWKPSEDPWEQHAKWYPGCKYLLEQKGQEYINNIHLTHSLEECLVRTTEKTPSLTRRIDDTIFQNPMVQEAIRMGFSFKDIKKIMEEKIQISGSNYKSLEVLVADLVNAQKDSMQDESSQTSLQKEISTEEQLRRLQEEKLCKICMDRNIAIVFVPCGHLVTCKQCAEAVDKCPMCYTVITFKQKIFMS
Dihydroorotate dehydrogenase (quinone), mitochondrial (Plasmodium falciparum (isolate 3D7)), sequence (Q08210 whole entry, looked up): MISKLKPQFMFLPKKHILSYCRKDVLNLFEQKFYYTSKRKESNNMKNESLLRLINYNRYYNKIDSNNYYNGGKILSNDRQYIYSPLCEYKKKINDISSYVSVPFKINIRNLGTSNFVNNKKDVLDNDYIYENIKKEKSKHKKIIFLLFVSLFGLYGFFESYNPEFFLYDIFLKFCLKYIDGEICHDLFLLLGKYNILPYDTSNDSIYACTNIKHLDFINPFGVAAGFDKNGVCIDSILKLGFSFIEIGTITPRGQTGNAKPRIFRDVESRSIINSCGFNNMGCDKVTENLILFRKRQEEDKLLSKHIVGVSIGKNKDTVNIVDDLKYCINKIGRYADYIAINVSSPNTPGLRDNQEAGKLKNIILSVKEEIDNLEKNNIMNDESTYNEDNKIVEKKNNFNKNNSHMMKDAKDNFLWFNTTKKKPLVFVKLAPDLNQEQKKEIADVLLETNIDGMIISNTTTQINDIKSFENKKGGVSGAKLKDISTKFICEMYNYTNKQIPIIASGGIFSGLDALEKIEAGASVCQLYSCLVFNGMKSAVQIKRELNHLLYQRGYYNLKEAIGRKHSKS

Turning to `CC(C)(C)OC(=O)CC[C@@]1(C(=O)NCc2ccccc2)N=C(c2ccc(OCCCO)cc2)O[C@@H]1c1ccccc1N=[N+]=[N-]`, the z-score in assay [1] is -0.365; in [2] it was 1.55; in assay [3], -0.258; in assay [4], -1.68; in assay [5], -1.41; in assay [6], 0.515. Further, the z-score in assay [7] is 1.35 (inactive); in assay [8], -1.01; in assay [9], 0.24; in [10], -0.682 (inactive); in assay [11], -0.409; in assay [12], 0.381 (inactive). The z-score in assay [13] is -1.36 (inactive); in assay [15], 1.2 (inactive); in [16], 1.99 (inactive); in assay [17], 2.98 (inactive); in [18], 0.914 (inactive); in [19], -0.362. Further, the composite z-score is 1.45 (inactive) in assay [14] and 0.23 in assay [20].
For `CCOC(=O)C[C@H]1[C@H](OC(=O)c2cc3ccccc3oc2=O)[C@@H](NC(=O)Cc2ccc(OC)cc2)c2cc(OCCCO)ccc2N1C(=O)c1ccc2ccccc2n1`, the z-score in [1] is 0.167; in assay [2] it was 0.66; in assay [3], 0.493; in assay [4], -0.171; in assay [5] it was 0.865; in assay [6], -0.917. Moreover, the z-score in assay [7] was -0.0891 (inactive); in [8], -0.265; in assay [9], 0.429; in assay [10] it was -0.341 (inactive); in assay [11] it was -0.604; in assay [12], -1.05 (inactive). For the same compound, the z-score in assay [13] is -0.377 (inactive); in [15] it was -0.234 (inactive); in assay [16] it was -0.315 (inactive); in [17] it was 0.928 (inactive); in assay [18], 0.337 (inactive); in [19], -0.0615. For the same compound, the composite z-score in assay [14] is 0.0564 (inactive); in assay [20] it was -0.0414.
Turning to `O=C1O[C@H](c2ccccc2)[C@H](c2ccccc2)N2[C@H]1[C@@H](C(=O)N1CCN(c3ncccn3)CC1)[C@]1(C(=O)Nc3ccc(C#CC4(O)CCCCCC4)cc31)[C@H]2c1ccc(OCCO)cc1`, the z-score is 0.282 in assay [1]; 1.11 in [2]; 0.473 in [3]; -0.699 in [4]; 0.148 in assay [5]; -1.73 in [6]. The z-score in [7] is -0.309 (inactive); in assay [8], -0.618; in assay [9], -0.87; in [10] it was 0.746 (inactive); in [11] it was 0.204; in [12] it was 1.82 (inactive). The z-score in assay [13] is -0.484 (inactive); in [15] it was 3.52 (inactive); in assay [16] it was 3.34 (inactive); in [17], -0.427 (inactive); in assay [18], -0.0689 (inactive); in assay [19], 0.478. For the same compound, the composite z-score in [14] was -0.884 (inactive); in assay [20] it was 0.258.
For `COCCOC(=O)N1C(=O)[C@@]2(c3cc(C#CC4=CCCCC4)ccc31)[C@H](c1ccccc1OCCO)N1[C@H](c3ccccc3)[C@H](c3ccccc3)OC(=O)[C@H]1[C@@H]2C(=O)N1CCCCCCC1`, the z-score is -2.1 in assay [1]; 0.443 in [2]; -0.599 in assay [3]; -2.38 in assay [4]; -2.38 in assay [5]; 0.737 in assay [6]. The z-score in assay [7] is 0.262 (inactive); in [8] it was -0.934; in assay [9] it was -1.31; in assay [10] it was 0.0309 (inactive); in assay [11] it was 0.133; in assay [12] it was 1.86 (inactive). In addition, the z-score in [13] was -4.58 (inactive); in [15], 0.365 (inactive); in [16] it was 2.01 (inactive); in assay [17], 0.105 (inactive); in assay [18] it was -1.32 (inactive); in [19], -3.11. In addition, the composite z-score was 0.668 (inactive) in [14] and -0.0663 in assay [20].
Take `CCCNC(=O)[C@@H]1c2ccccc2C(=O)N(C(C)C)[C@H]1c1ccc(CO)cc1`: the z-score in assay [1] is 0.678; in assay [2] it was 0.306; in assay [3], 0.997; in assay [4], 0.92; in assay [5], -0.34; in assay [6] it was 1.81. The z-score was 1.82 (inactive) in [7]; -0.119 in assay [8]; -0.695 in assay [9]; 0.136 (inactive) in assay [10]; 0.321 in [11]; 0.121 (inactive) in [12]. In addition, the z-score in [13] is 0.551 (inactive); in [15], 0.127 (inactive); in [16], 0.846 (inactive); in [17], 0.313 (inactive); in assay [18], 1.31 (inactive); in assay [19], 0.497. Besides, the composite z-score in assay [14] was -0.185 (inactive); in assay [20], -0.237.
With `Cc1ccccc1C(O)C1C=CC2C(=O)N(C)C(=O)C2N1N(c1ccccc1)c1ccccc1` (stereo not given), the z-score in assay [1] is -0.665; in assay [2], -1.41; in assay [3], 0.655; in assay [4], -0.967; in assay [5] it was 0.0748; in [6] it was 0.02. The z-score in assay [7] is -0.41 (inactive); in assay [8] it was -0.217; in assay [9], -0.41; in [10], -0.191 (inactive); in assay [11], -0.417; in [12], 0.0882 (inactive). Moreover, the z-score in assay [13] is -0.166 (inactive); in assay [15], 0.53 (inactive); in [16] it was 0.591 (inactive); in [17], -0.209 (inactive); in assay [18], -0.334 (inactive); in [19], -0.0373. Moreover, the composite z-score in assay [14] was 0.0842 (inactive); in assay [20], 0.396.
In the case of `CC(c1ccccc1)C(O)C1C=CC2C(=O)N(c3ccccc3)C(=O)C2N1Nc1ccc([N+](=O)[O-])cc1` (stereo not given), the z-score in assay [1] was -0.898; in [2] it was -0.755; in assay [3], 0.204; in [4], 0.48; in [5] it was -0.129; in assay [6], -0.411. For the same compound, the z-score was -1 (inactive) in [7]; -1.03 in assay [8]; -1.44 in [9]; 1.07 (inactive) in assay [10]; 0.796 in [11]; 0.326 (inactive) in assay [12]. For the same compound, the z-score in assay [13] was 0.831 (inactive); in assay [15], 0.449 (inactive); in assay [16] it was 0.399 (inactive); in assay [17], -0.821 (inactive); in [18], 0.434 (inactive); in assay [19], 0.538. Also, the composite z-score in [14] was 0.101 (inactive); in assay [20], -0.334.
As to `[N-]=[N+]=Nc1ccccc1[C@H]1OC(c2ccc(OCCCO)cc2)=N[C@@]1(CCS(=O)(=O)c1ccccc1)C(=O)NCCN1CCOCC1`, the z-score in [1] is 0.101; in [2] it was -0.223; in assay [3], 0.0355; in assay [4], -0.387; in assay [5], -0.161; in assay [6], 0.816. The z-score in [7] is -0.374 (inactive); in [8], 0.184; in [9], -0.691; in [10], 1.22 (inactive); in assay [11] it was 0.3; in assay [12] it was -0.378 (inactive). For the same compound, the z-score was 0.131 (inactive) in assay [13]; 0.537 (inactive) in [15]; 0.0557 (inactive) in [16]; -0.259 (inactive) in [17]; -0.264 (inactive) in assay [18]; 0.291 in [19]. The composite z-score was 0.467 (inactive) in assay [14] and 0.177 in [20].
